# Results taken from the OligoGym collection.
# Target: GPR176
# Assay: pooled miR-30 sensor sort-seq; sequence = guide strand
# Conditions: shRNA
# Note: reference of the scale not given here.
row,Sequence,sensor-assay potency score (higher = more potent)
1,TTGCTCCAGACTTCCGTGCAGG,-0.956
2,TTTTTAATGAACCTGTTGGTGA,-0.59
3,TTGTCTGGATCAGCTCTTCTGG,-0.703
4,TAGAGGACTGAGTAGTACCTGT,-0.351
5,ATAGATGTCAGCCACATTGGTT,-1.26

# Target: GPR20
# Assay: as above
# Conditions: shRNA
row,Sequence,sensor-assay potency score (higher = more potent)
1,AAACACGCTGATGACCAGCAGG,-1.04
2,TTGATGGTGTAGATGACTGAGG,-1.03
3,TACCAGTAGATCGGTCACCACC,-1.53
4,TAGATCGGTCACCACCAGGTTG,-0.8
5,TGCATGTTGAGGAAGTAACCGA,-0.614
6,TAGACCACGAGGCTCGTGTGGT,-1.11
7,ATGGTGTAGATGACTGAGGGTG,-1.26
8,TAGTACACAGCGAAGCGCGTGG,0.127
9,TTGGAGCTCCTGTGCATGCTGA,-0.983
10,TAGCGGTCCACGCAGATGCAGG,-1.47
11,TGGTGTAGATGACTGAGGGTGT,-0.513
12,TAGACGATGGGGTCCATGCAGC,-0.856
